Values without a mark were called inactive. The source made the active and inactive calls. The call rests on the fitted dose curve; in most records, active means well fitted curve in the direction sought with a large enough effect in the repeat runs; inconclusive means weak or mixed curves; inactive means flat fitted curve, though single readings scatter.
Experiment: qHTS assay to test for compound auto fluorescence at 460 nm (blue) in HepG2 cell free culture (AID 720685)
Details: Cell-free culture medium, blue autofluorescence 405/460 nm; series mostly up to 91.3 µM; fluorescence, % of fluorescent control: at the top concentration
From the text: U.S. Tox21 Program National Center for Advancing Translational Sciences [NCATS] NIH Chemical Genomics Center [NCGC] U.S. Environmental Protection Agency [EPA] National Institutes of Environmental Health Sciences [NIEHS] National Toxicology Program [NTP] U.S. Food and Drug Administration [FDA] Tox21 Assay Overview: Compound auto fluorescence often interferes with screening of the compound library against various biological targets and signaling pathways. Some of these compounds may have fluorophoric properties. Such properties may interfere with the assay outputs resulting in false positives and/or negatives. To decrease such complications and ensure the compound activities are relevant in terms of biological response, the Tox21 10K compound library was screened for auto fluorescence. From the fluorophores used as reporter signals in our screening assays, the auto fluorescence equivalencies of compounds against three fluorophores have been evaluated: Triamterene, Fluorescein and Rose Bengal sodium for blue, green and red fluorescence, respectively. The fluorescence intensities were measured using Excitation/Emission wavelengths at 405/460nm, 485/535nm and 540/590nm for blue, green and red labels, respectively. This assay includes the blue fluorescence data.
Tox21 Assay Protocol Summary: 5 uL of culture medium (MEM containing 10% FBS) per well was dispensed into black wall/clear bottom 1536-well plates using a Multidrop Combi Dispenser (ThermoFisher Scientific, Waltham, MA). After 23 nL compound or DMSO vehicle was transferred into assay plate by a pintool work station (Kalypsys, San Diego, CA), fluorescence intensities in the assay plates were measured by an Envision (PerkinElmer, Shelton, CT) plate reader using three labels for measuring blue, green and red fluorescence at […] 460, 535 and 590nm respectively.
On the % scale 0 is the no-effect control and ±100 the full control effect.

SMILES | fluorescence, % of fluorescent control | outcome
O=C(N/N=C/c1ccc([N+](=O)[O-])o1)c1cc([N+](=O)[O-])cc([N+](=O)[O-])c1O | -0.589% [at 46 µM] | –
CC(=O)OC(c1ccccc1)C(Cl)(Cl)Cl (stereo not given) | -0.0252% | –
COC(=O)Cc1ccccc1 | 0.0089% | –
CC(C)CCON=O | – | inactive
CC(C)c1ccc(NC(=O)N(C)C)cc1 | -0.0171% | –
CC(C)[C@@H](C(=O)O[C@@H](C#N)c1cccc(Oc2ccccc2)c1)c1ccc(Cl)cc1 | – | inactive
Cc1cccc(C)c1NC1=NCCCS1 | 0.991% [at 46 µM] | –
C[C@H]1[C@@H]2Cc3ccc(O)cc3[C@@]1(C)CCN2C | -0.0123% [at 203 µM] | –
O=C(CCl)CCl | – | inactive
O=S(=O)(c1ccccc1)c1ccccc1 | 0.0091% | –
C=CCN1C[C@H](C)N([C@H](c2ccc(C(=O)N(CC)CC)cc2)c2cccc(OC)c2)C[C@H]1C | -0.0593% [at 46 µM] | –
C[C@H](N)[C@H](O)c1ccc(O)c(O)c1 | 1.41% [at 46 µM] | –
C[C@H]1O[C@H](OC2[C@@H](O)[C@@H](O)C(O)[C@H](O)[C@H]2O)[C@@H](N)C[C@@H]1N=C(N)C(=O)O (stereo not given in full) | 0.0346% | –
CCOP(=S)(OCC)Oc1ccc(S(C)=O)cc1 (stereo not given) | 0.0997% | –
CCOP(=S)(S)OCC | 0.0385% [at 95.7 µM] | –
COC(=O)C1(O)c2ccccc2-c2ccccc21 | -0.0225% | –
CC1(C)[C@H](C(=O)O[C@H](C#N)c2cccc(Oc3ccccc3)c2)[C@@H]1C=C(Br)Br | – | inactive
NNCCO | 0.0176% | –
O=C([O-])c1ccccn1.O=C([O-])c1ccccn1.O=C([O-])c1ccccn1.[Cr+3] | -0.0536% | –
C[N+](C)(C)CCOC(=O)C(O)(c1ccccc1)c1ccccc1 | 0.0254% [at 46 µM] | –

SMILES | fluorescence, % of fluorescent control | outcome
COc1ccc(C(O)(c2cncnc2)C2CC2)cc1 (stereo not given) | -0.0466% | –
NCCc1cc(O)c(O)cc1O | -0.0415% [at 46 µM] | –
CC1(C)CC(=O)CC(C)(C)N1[O] | -0.0771% | –
O=C=NC1CCCCC1 | 0.0288% | –
COc1cc(CC(C)N)c(OC)cc1Br (stereo not given) | – | inactive
CCCN(CCC)c1c([N+](=O)[O-])cc(C(C)C)cc1[N+](=O)[O-] | – | inactive
CCCCCCCCCCCC[N+](C)(C)CCOc1ccccc1 | – | inactive
CCCCC(CC)CO[N+](=O)[O-] (stereo not given) | 0.0119% | –
CCCSP(=S)(OCC)Oc1ccc(SC)cc1 (stereo not given) | -0.0025% | –
CCCCC1C(=O)NC(=O)N(C2CCCCC2)C1=O (stereo not given) | -0.0217% [at 46 µM] | –
NC(=S)c1c(Cl)cccc1Cl | -0.0549% | –
CCN(C(C)=O)c1cccc(-c2ccnc3c(C#N)cnn23)c1 | 2.05% [at 46 µM] | –
COc1ccc2c(c1OC)C(=O)O[C@H]2[C@@H]1c2cc3c(cc2CCN1C)OCO3 | 0.454% [at 46 µM] | –
O=C1CC[C@@]2(O)[C@H]3Cc4ccc(O)c5c4[C@@]2(CCN3CC2CC2)[C@H]1O5 | 0.0507% [at 46 µM] | –
CN(C)C(=O)Nc1cccc(OC(=O)NC(C)(C)C)c1 | -0.14% | –
CCCC[N+]1(C)[C@@H]2CC(OC(=O)[C@H](CO)c3ccccc3)C[C@H]1[C@@H]1O[C@@H]12 (stereo not given in full) | 0.01% [at 46 µM] | –
O=CC=O | – | inactive
c1ccc2sc(SNC3CCCCC3)nc2c1 | – | inactive
OCCSSCCO | 0.0355% | –
CCOC(=O)c1cncn1C(C)c1ccccc1 (stereo not given) | -0.0673% [at 18.6 µM] | –
